Results as given in PubChem BioAssay AID602336 (NMMLSC, 2012).
The other results are listed elsewhere or left out. Calls of active or inactive are those of the source. Cut-off read from the data, not from the text of the source: active = inhibition above about 25%; inactive = the rest.

test system: Botulinum neurotoxin type F light chain protease (Clostridium botulinum); test: BoNT/F light chain protease inhibitors, confirmation, biochemical, flow cytometry, cherry pick 2 (AID 602336); details: multiplex microsphere protease cleavage assay, at 10 µM, active compounds read high

| SMILES | inhibition |
| --- | --- |
| Cc1cc2ccccc2n1CCNC(=O)COc1ccc2ccccc2c1 | -12.9% (inactive) |
| O=C(OCC(=O)c1c[nH]c2ccccc12)c1cccc(O)c1 | -3.8% (inactive) |
| O=C(CN1CCN(c2ccccc2O)CC1)NC(=O)NCc1ccccc1 | -4.3% (inactive) |
| COc1ccc(-c2cc3c(c4c2ccn4C)C2CCC3C2)cn1 (stereo not drawn) | 4.4% (inactive) |
| CC(=O)OCCN(CCCn1c(-c2ccncc2)nc2ccccc21)c1nc(-c2ccc(C)cc2)cs1 | 4% (inactive) |
| Cc1cc2cc(CNC(=O)c3ccc(S(=O)(=O)N4CCOCC4)cc3)ccc2[nH]1 | -10.8% (inactive) |
| CCOc1ncccc1C(=O)OCC(=O)c1c[nH]c2ccccc12 | 3% (inactive) |
| Cc1ccc(CNC(=O)c2cccc3c2C(=O)c2ccc(N4CCC(C)CC4)cc2S3(=O)=O)cc1 | 6.1% (inactive) |
